Assay results: the supplement of paper PMC3545927
The list shows a part of the results. The true hit rate is not given.

Target: furin, P09958
Assay: furin cleavage Z-score vs untreated control; higher = more cleavage, active = 3.5 or more, inactive = 1 or less, 8 variable residues between constant flanks
Method in brief: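 Read counts from sequencing released DNA gave abundance for each bead-bound 8-mer peptide–cDNA fusion cut by purified furin over 7.5, 15 or 30 min. The cleavage Z-score compares log counts with furin-free reactions after lowess adjustment and median absolute deviation scaling.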
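Further: purified furin at 1:10 enzyme:substrate in 50 mM HEPES pH 7.5.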

furin, P09958, sequence (P09958 whole entry): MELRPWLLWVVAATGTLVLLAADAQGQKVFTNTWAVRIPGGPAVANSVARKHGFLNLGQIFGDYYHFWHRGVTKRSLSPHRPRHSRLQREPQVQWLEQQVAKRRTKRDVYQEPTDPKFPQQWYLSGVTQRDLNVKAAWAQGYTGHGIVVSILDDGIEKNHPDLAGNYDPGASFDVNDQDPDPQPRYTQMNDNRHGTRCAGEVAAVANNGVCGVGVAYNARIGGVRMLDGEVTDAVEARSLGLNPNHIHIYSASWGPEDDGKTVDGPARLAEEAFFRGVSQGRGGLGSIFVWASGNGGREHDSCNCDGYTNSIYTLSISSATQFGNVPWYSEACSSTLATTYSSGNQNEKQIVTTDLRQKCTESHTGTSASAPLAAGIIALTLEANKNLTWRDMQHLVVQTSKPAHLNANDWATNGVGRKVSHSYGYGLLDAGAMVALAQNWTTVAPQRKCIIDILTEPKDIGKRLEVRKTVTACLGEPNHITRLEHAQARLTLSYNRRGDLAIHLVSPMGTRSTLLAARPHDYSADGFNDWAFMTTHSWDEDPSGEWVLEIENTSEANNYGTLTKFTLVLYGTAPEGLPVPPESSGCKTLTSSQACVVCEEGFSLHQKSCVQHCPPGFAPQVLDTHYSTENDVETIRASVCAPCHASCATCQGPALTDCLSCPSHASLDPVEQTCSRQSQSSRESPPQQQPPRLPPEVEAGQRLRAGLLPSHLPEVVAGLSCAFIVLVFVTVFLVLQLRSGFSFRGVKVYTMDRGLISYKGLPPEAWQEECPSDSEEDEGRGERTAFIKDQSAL

Sequence | furin cleavage Z-score (7.5 min) | furin cleavage Z-score (15 min) | furin cleavage Z-score (30 min)
CARLSRFPRFAGNASASA [FS-490] | 8.21 (active) | 11.2 (active) | 11.1 (active)
CAMLSRFGRFAGNASASA [FS-692] | -0.109 (inactive) | 0.852 (inactive) | 3.08
CAIPSRRPRFAGNASASA [FS-255] | 5.86 (active) | 8 (active) | 9.09 (active)
CARLSRPDSGAGNASASA [FS-1749] | -0.794 (inactive) | -0.615 (inactive) | -0.815 (inactive)
CALRHHNLVYAGNASASA [HC1386] | 1.49 | 0.243 (inactive) | 1.05
CACINGVCWTAGNASASA [HC697] | -0.68 (inactive) | -1.02 (inactive) | -2.54 (inactive)
CALNCNDSLNAGNASASA [HC374] | -1.18 (inactive) | -0.292 (inactive) | -1.02 (inactive)
CADAESYSSMAGNASASA [HC1351] | 1.28 | 0.832 (inactive) | -0.308 (inactive)
CAVLRRDVITAGNASASA [FS-2855] | 0.181 (inactive) | -1.21 (inactive) | 0.595 (inactive)
CATPGDPKRTAGNASASA [FS-510] | -0.0828 (inactive) | 0.23 (inactive) | -0.487 (inactive)
CAVLGRKKRTAGNASASA [FS-1102] | 8.65 (active) | 9.15 (active) | 8.6 (active)
CASPGRHKRTAGNASASA [FS-380] | 8.84 (active) | 8.17 (active) | 6.66 (active)
CAVLHRNKRTAGNASASA [FS-1661] | 9.47 (active) | 9.94 (active) | 9.22 (active)
CAVLEVVTSTAGNASASA [HC2270] | 0.137 (inactive) | -0.489 (inactive) | -0.471 (inactive)
CAISLRFKRTAGNASASA [FS-172] | 7.22 (active) | 6.1 (active) | 6.83 (active)
CASPGRSARPAGNASASA [FS-93] | -1.18 (inactive) | -1.19 (inactive) | -1.31 (inactive)
CAYNPPLVETAGNASASA [HC1307] | -1.06 (inactive) | -1.13 (inactive) | -1.23 (inactive)
CADVEVVTSTAGNASASA [HC2290] | 1.98 | 0.479 (inactive) | 0.627 (inactive)
CAYSGGDIYHAGNASASA [HC1648] | -0.433 (inactive) | -0.656 (inactive) | -0.39 (inactive)
CAMHTRCHCGAGNASASA [HC1173] | -0.571 (inactive) | -2.41 (inactive) | -1.42 (inactive)
CATRTIASPKAGNASASA [HC704] | 1.03 | 0.625 (inactive) | -0.793 (inactive)
CAWRVDGIMHAGNASASA [HC1170] | 1.37 | 0.67 (inactive) | 0.743 (inactive)

Sequence | furin cleavage Z-score (7.5 min) | furin cleavage Z-score (15 min) | furin cleavage Z-score (30 min)
CAPPPKSPPVAGNASASA [HC1319] | -0.03 (inactive) | -0.325 (inactive) | 0.671 (inactive)
CAPPPRKKRTAGNASASA [HC1323] | 12.7 (active) | 14.5 (active) | 10.1 (active)
CAELLRKKRTAGNASASA [FS-991] | 5.51 (active) | 6.85 (active) | 6.38 (active)
CAIRSGKKRTAGNASASA [FS-669] | -1.71 (inactive) | -0.504 (inactive) | -0.845 (inactive)
CAQLLRKKRPAGNASASA [FS-479] | 2.18 | 1.54 | 4.39 (active)
CAILSRAKRPAGNASASA [FS-252] | 0.222 (inactive) | -1.38 (inactive) | 0.306 (inactive)
CAELGDDGRTAGNASASA [FS-1627] | -0.885 (inactive) | -0.821 (inactive) | -0.581 (inactive)
CAAAQTFLATAGNASASA [HC693] | -1.34 (inactive) | -1.47 (inactive) | -1.85 (inactive)
CACTPCSAHLAGNASASA [HC2480] | 2.02 | 1.15 | 0.414 (inactive)
CAHYPCTINYAGNASASA [HC469] | -0.918 (inactive) | -0.579 (inactive) | 0.122 (inactive)
CAMEECSGHLAGNASASA [HC1736] | -0.517 (inactive) | -0.79 (inactive) | 1.12
CAVWCCSMSYAGNASASA [HC2008] | 1.84 | -0.334 (inactive) | 1.13
CACLRRRRRQAGNASASA [FS-1623] | 8.28 (active) | 7.74 (active) | 5.47 (active)
CASPQRRRRQAGNASASA [FS-1415] | 7.36 (active) | 8.25 (active) | 6.4 (active)
CANMWRCPRQAGNASASA [FS-181] | 1.61 | -1.4 (inactive) | -1.2 (inactive)
CARLRKCVEQAGNASASA [FS-1860] | -0.549 (inactive) | 0.53 (inactive) | 1.14
CAIFRRRPRQAGNASASA [FS-801] | 5.14 (active) | 4.22 (active) | 2.76
CAIGGRFDRQAGNASASA [FS-1012] | -1.34 (inactive) | 2.43 | 1.03
CAGREERRRQAGNASASA [FS-787] | -0.438 (inactive) | -0.529 (inactive) | 0.464 (inactive)
CAEQRRRRRQAGNASASA [FS-234] | 8.68 (active) | 6.63 (active) | 6.29 (active)
CASTPCSAELAGNASASA [HC2552] | -0.156 (inactive) | 0.767 (inactive) | 0.789 (inactive)
